High-throughput results deposited in PubChem by National Center for Advancing Translational Sciences (NCATS).
In the library only some 19% were active in any assay of this set; here they are far more common.
uPA surface inh: blocks generation of uPA at the cell surface; cell surface uPA generation assay, qHTS; Potency, µM (series often up to 38.3 µM), actives largely listed as inhibitors; 0.31% of 330,000 active; AID 540303; active = well fitted inhibition curve with a large enough effect; inconclusive = small, poorly fitted or top-dose-only effect; inactive = no such curve, though single readings can be large or run the other way; tested in mouse RAW 264.7 cells; note: nearly all actives have a fitted effect of over 55% in size
TDP1 cell noCPT: qHTS for Inhibitors of human tyrosyl-DNA phosphodiesterase 1 (TDP1): qHTS in cells in absence of CPT; DT40 Tdp1-/- hTDP1 cells, no CPT, ATP luminescence, 48 h; 15% of 420,000 active; Potency, µM (doses to about 46.2 µM), hits mostly inhibitors; AID 686978, 2013; note: nearly all actives have a fitted effect of over 55% in size
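Luminescent ATP content (CellTiter-Glo) served as the growth readout. Knockout chicken DT40 cells expressing human TDP1 were exposed to compounds without camptothecin for a minimum 48 hr at 37 °C.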
HT1080NT lethal: kills 2HG-producing HT-1080-NT fibrosarcoma cells; HT-1080-NT fibrosarcoma viability, CellTiter-Glo ATP luminescence, 48 h; Potency, µM (highest dose often 46.1 µM), usual class: cytotoxic; 1.6% of 360,000 active;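 note: NT is the 2HG producing partner of a matched IDH1 knockdown line; nearly all actives have a fitted effect of over 55% in size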
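HT-1080-NT fibrosarcoma cells (2HG-overproducing), 750 cells/well in RPMI with 5% FBS, dosed after 2 h and incubated 48 h at 37C. CellTiter-Glo luminescence normalized to DMSO and no-cell wells; concentration-response curves fitted and classed.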
HT1080 IDH1KD tx: kills HT-1080 cells with IDH1 knockdown | Potency, µM (doses to about 46.1 µM), hits mostly cytotoxic | AID 686971 | HT-1080 IDH1 knockdown viability, ATP luminescence, 48 h | 2% of 360,000 active
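Using the IDH1-knockdown HT-1080 line run in the same batch and compound series as the NT line, viability after 48 h at 37 °C was determined by CellTiter-Glo luminescence and expressed as % activity.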
IL1B secr inh: blocks inflammasome-driven IL-1 beta release | THP-1 LPS/ATP IL-1B secretion, AlphaLISA, 16 h; active compounds read low | activity change, % at 57.5 µM | 4.7% of 360,000 active; in the data active = activity change below about -50%; inconclusive = mostly about -30% to -49%
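THP-1 cells pretreated 1 hr with compounds (up to 57.5 uM final), then stimulated with LPS (250 ng/mL final) plus ATP (1.25 mM final); secreted IL-1B measured by AlphaLISA after 16 hr, decreased signal indicating inhibition.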
DT40 TDP1 CPT: DT40-hTDP1 cell growth loss with CPT. 12% of 420,000 active. Potency, µM (top dose mostly 46.2 µM), usual class: inhibitors. chicken DT40 Tdp1-/-;hTDP1 cells + 20 nM CPT, ATP luminescence, 48 h; note: nearly all actives have a fitted effect of over 55% in size
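Chicken DT40 Tdp1-/- cells stably complemented with human TDP1 were seeded at 400 cells/well in medium containing 20 nM camptothecin, exposed to pin-transferred compounds, and grown at 37 °C for at least 48 hr. Viability was read as ATP luminescence.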
Of the large screens only hits and unclear results are named; the others gave an inactive call. Unless noted, calls come from the whole dose curve; as a rule, active = well fitted curve in the direction sought with a large enough effect; inconclusive = small, poorly fitted or top-dose-only effect, or another doubt; inactive = no such curve, though single readings can be large; an effect the other way counts as inactive or inconclusive.

COc1ccccc1CN(Cc1nc2ccccc2c(=O)[nH]1)C(=O)Nc1ccccc1C	HT1080NT lethal inconclusive, HT1080 IDH1KD tx 11.2µM
Cc1ccccc1N/C(=C(/C(Cl)=C(Cl)Cl)[N+](=O)[O-])n1nnc2ccccc21	TDP1 cell noCPT inconclusive, HT1080 IDH1KD tx inconclusive, DT40 TDP1 CPT 16µM
O=C(Nc1cccc(Cl)c1)N(CCN1CCOCC1)Cc1ccccc1F	IL1B secr inh inconclusive
CCOC(=O)Cc1cn2c(=O)cc(CSCC(=O)Nc3ccc(C)c(C)c3)nc2s1	TDP1 cell noCPT inconclusive, DT40 TDP1 CPT 18µM
CCOc1ccc(N=c2scc(-c3ccc(OC)cc3)n2CCO)cc1	TDP1 cell noCPT inconclusive, IL1B secr inh inconclusive, DT40 TDP1 CPT 9.2µM
COc1ccc(C(=O)C2CCCN(C(=O)C3=CCCC3)C2)c(C)c1 (stereo not drawn)	TDP1 cell noCPT 23µM, DT40 TDP1 CPT inconclusive
COC(=O)c1cccc(OCCCN2CCC(C(O)(c3ccccc3)c3ccccc3)CC2)c1	TDP1 cell noCPT inconclusive, HT1080NT lethal inconclusive, HT1080 IDH1KD tx 16µM, DT40 TDP1 CPT inconclusive (no result: uPA surface inh)
O=C(CCS(=O)(=O)c1cccc2nonc12)NCc1ccc(Cl)cc1	none
N#CCCN(C(=S)NC(=O)c1cccs1)c1ccccc1F	DT40 TDP1 CPT inconclusive
O=C(NCc1ccccc1Cl)C1=CC=CN2CCS(=O)(=O)N=C12	uPA surface inh inconclusive
COc1ccc(N2CCN(C(=S)NC(C)c3ccccc3)CC2)cc1 (stereo not drawn)	TDP1 cell noCPT 14.6µM, DT40 TDP1 CPT inconclusive
CCSc1nnc(NC(=O)C(C(F)(F)F)C(F)(F)F)s1	TDP1 cell noCPT inconclusive, DT40 TDP1 CPT inconclusive
CCC(=O)N1CCc2cc(Br)cc(S(=O)(=O)NCCc3ccccc3Cl)c21	TDP1 cell noCPT 21µM, DT40 TDP1 CPT 16µM (no result: uPA surface inh, HT1080NT lethal, HT1080 IDH1KD tx, IL1B secr inh)
COc1ccc(CCNCCC(c2ccccc2)c2ccccc2)cc1OC	TDP1 cell noCPT 18µM, IL1B secr inh -54, DT40 TDP1 CPT 18µM (no result: uPA surface inh)
O=C(NCc1ccccn1)c1cnn(-c2nccc(-c3ccccc3F)n2)c1C1CC1	none (no result: uPA surface inh, HT1080NT lethal, HT1080 IDH1KD tx, IL1B secr inh)
Cc1ccc(NC(=O)CC2Nc3ccccc3NC2=O)cc1Cl (stereo not drawn)	TDP1 cell noCPT inconclusive, HT1080NT lethal 21µM, HT1080 IDH1KD tx 21µM, DT40 TDP1 CPT inconclusive
N#Cc1ccc(-c2nc3ccc(Br)cn3c2Cc2cccc(Cl)c2)cc1	TDP1 cell noCPT 20.6µM, DT40 TDP1 CPT inconclusive (no result: uPA surface inh)
COc1ccc(OC)c(-c2ccnc(-n3ncc(C(=O)N(C)CCO)c3C3CC3)n2)c1	none (no result: uPA surface inh, HT1080NT lethal, HT1080 IDH1KD tx, IL1B secr inh)
Cn1c(=O)n(C)c2cc([N+](=O)[O-])c(N3CCN(C(=O)c4ccccc4Br)CC3)cc21	TDP1 cell noCPT 21µM, HT1080NT lethal inconclusive, IL1B secr inh inconclusive, DT40 TDP1 CPT inconclusive
CC(=O)NC(C)(c1ccccc1)c1nc(-c2cc(F)cc(F)c2)cs1 (stereo not drawn)	TDP1 cell noCPT inconclusive, DT40 TDP1 CPT inconclusive (no result: uPA surface inh)
CC(=O)Nc1cccc(C(=O)OC(C(=O)c2ccc(C)c(C)c2)c2ccccc2)c1 (stereo not drawn)	TDP1 cell noCPT 16µM, DT40 TDP1 CPT 16µM
O=C(COc1ccc(F)cc1)OCc1cc(=O)n2nc(C3CCCCC3)sc2n1	none (no result: uPA surface inh, HT1080NT lethal, HT1080 IDH1KD tx, IL1B secr inh)
Cc1ccc2nc(Cl)c3cc(C(=O)NC4CCCCC4)sc3c2c1	none (no result: uPA surface inh, HT1080NT lethal, HT1080 IDH1KD tx, IL1B secr inh)
COC(=O)C(Cc1cccc(C)n1)(c1ccccc1)c1ccccc1	DT40 TDP1 CPT inconclusive
N/C(=N\N=C/c1ccc(F)cc1)N/N=C\c1ccc(F)cc1	TDP1 cell noCPT inconclusive, DT40 TDP1 CPT inconclusive
